Laboratory results reported in PubChem BioAssay (NCATS).
Results filed as inconclusive are left out. Activity calls are given as the source filed them. Calls come from the whole dose curve; as a rule, active = well fitted inhibition curve with a large enough effect; inconclusive = small, poorly fitted or top-dose-only effect; inactive = flat fitted curve, though single readings scatter. Numbered stars: 1 amine (or outer) side, 2 acyl side, 3 side chain; on linkers, the order of the positions; unused ones are H or OH. Bridge positions count the residues as written; N and C are the ends. Square brackets hold non-standard residues; d marks the D form. Peptide text beside a SMILES is read from it. * marks the point of attachment. ξ: configuration not given here. ΔAla(Z-3-ureido) = NC(=O)N/C=C(\N)C(=O)O; ξDab(CH2SO3H) = NC(CCNCS(=O)(=O)O)C(=O)O; X2 = NC1=NC(O)CC(C(N[*:1])C(=O)[*:2])N1; X1 = NC1=NCCC(C(N[*:1])C(=O)[*:2])N1; Heptanoyl(6-Me) = CC(C)CCCCC(=O)*; ξβ3hOrn = NCCCC(N)CC(=O)*; Orn = NCCC[CH](N)C(=O)O; Dab = NCC[CH](N)C(=O)O; Dap = NC[CH](N)C(=O)O

The molecules below were run on DFO2036 (assay: qHTS profiling for inhibitors of Plasmodium falciparum proliferation (AID 504749; note: nearly all actives have a fitted effect of over 60% in size)). Details: P. falciparum in erythrocytes, SYBR Green DNA, 72 h; series mostly up to 28.7 µM.
Source text: NIH National Institute of Allergy and Infectious Diseases [NIAID] NIH Chemical Genomics Center [NCGC] MLPCN Grant: None Assay Provider: Xinzhuan Su, NIAID NCGC Assay Overview: Plasmodium falciparum is a virulent malarial parasite that kills 1-2 million people worldwide each year. Transmitted by mosquitoes, the sporozoite form of the parasite enters the blood stream to infect hepatocytes, where they become merozoites that infect red blood cells (erythrocytes). Within erythrocytes, merozoites begin a […] cycle of growth and division, after which the parasite is released to infect new red blood cells. Gametocytes, which form within erythrocytes as well, circulate in the bloodstream and are ingested by the mosquito, thereby completing the life cycle. To profile malarial isolates for differential chemical responses and to identify inhibitors of malarial growth, an assay that measures P. falciparum growth and replication within erythrocytes was employed. This assay uses a DNA binding fluorescent dye (SYBR Green) to detect parasite DNA following cell lysis. Because mature erythrocytes lack DNA, only Plasmodium-derived DNA is detected.
NCGC Assay Protocol Summary: The SYBR Green viability assay was adapted from a method described previously (Plouffe et al., 2008). For screening 3 ul culture medium was dispensed into 1536 well black clear bottom plates (Aurora Biotechnologies) using a Multidrop Combi (Thermo Fisher Scientific Inc.), 23 nL compounds in DMSO were added by a pin tool (Kalypsys), and 5 ul of erythrocytes infected with P. falciparum (0.3% parasitemia, 2.5% hematocrit final concentration) were added. The plates were incubated at 37 C in a humidified incubator in 5% CO2 for 72 h, and 2 ul lysis buffer (20 mM Tris HCl, 10 mM EDTA, 0.16% saponin, 1.6% triton X, 10X SYBR Green I supplied as 10,000X […] by Invitrogen) was added to each well. The plates were mixed for 25 sec with gentle shaking and incubated overnight at room temperature in the dark. The following morning, fluorescence intensity at 485(14) nm excitation and 535(25) nm emission wavelengths was measured on an EnVision (Perkin Elmer) plate reader. Plate reads were normalized relative to the control inhibitor (0.29 uM artemisinin) and vehicle (DMSO) wells present on each plate and then corrected by an algorithm using vehicle-only control plates at the beginning and end of the compound plate stack.
Potency is the fitted concentration of half-maximal effect.

Potency, inactive:
O=C(O)c1ccccc1-c1c2cc(Br)c(=O)c(Br)c-2oc2c(Br)c(O)c(Br)cc12
CC(N)C(=O)NCC(=O)NC1CSSCC(C(=O)O)NC(=O)C(CO)NC(=O)C(C(C)O)NC(=O)C(Cc2ccccc2)NC(=O)C(C(C)O)NC(=O)C(CCCCN)NC(=O)C(Cc2c[nH]c3ccccc23)NC(=O)C(Cc2ccccc2)NC(=O)C(Cc2ccccc2)NC(=O)C(CC(N)=O)NC(=O)C(CCCCN)NC1=O (stereo not drawn)
CCC(C)C1NC(=O)C(Cc2ccc(O)cc2)NC(=O)C(N)CSSCC(C(=O)N2CCCC2C(=O)NC(CC(C)C)C(=O)NCC(N)=O)NC(=O)C(CC(N)=O)NC(=O)C(CCC(N)=O)NC1=O (stereo not drawn)
CCC(C)C1NC(=O)C(CCNCS(=O)(=O)O)NC(=O)C(NC(=O)C(CCNCS(=O)(=O)O)NC(=O)C(NC(=O)C(CCNCS(=O)(=O)O)NC(=O)CCCCC(C)C)C(C)O)CCNC(=O)C(C(C)O)NC(=O)C(CCNCS(=O)(=O)O)NC(=O)C(CCNCS(=O)(=O)O)NC(=O)C(C(C)CC)NC1=O (stereo not drawn) ({Heptanoyl(6-Me)}-[ξDab(CH2SO3H)]T[ξDab(CH2SO3H)][Dab][ξDab(CH2SO3H)]II[ξDab(CH2SO3H)][ξDab(CH2SO3H)]T; lactam 4-C; configuration not given here)
CC(C)C(NC(=O)C(CC(=O)O)NC(=O)C(CCCCN)NC(=O)C(N)CCCN=C(N)N)C(=O)NC(Cc1ccc(O)cc1)C(=O)O (stereo not drawn) (H-RKDVY-OH; configuration not given here)
Cn1cc(O)nc1NC(=O)Nc1cccc(Cl)c1
COc1ccc(-c2nc3ccc(C4=C(C)CC(=O)NN4)cc3[nH]2)cc1
CCC1NC(=O)C(NC(=O)c2ncccc2O)C(C)OC(=O)C(c2ccccc2)NC(=O)C2CC(=O)CCN2C(=O)C(Cc2ccccc2)N(C)C(=O)C2CCCN2C1=O (stereo not drawn)
CCOC(=O)C(CS)NCCN[C@@H](CS)C(=O)OCC (stereo partly drawn)
C=CC1=C(C(=O)O)N2C(=O)[C@@H](NC(=O)C(N=O)c3csc(N)n3)[C@H]2SC1 (stereo partly drawn)
O=C1/C(=C\c2cccs2)CCC/C1=C/c1cccs1
NCCCC(N)CC(=O)NC1CNC(=O)C(C2CC(O)N=C(N)N2)NC(=O)/C(=C/NC(N)=O)NC(=O)C(CO)NC(=O)C(CO)NC1=O (stereo not drawn) (ξβ3hOrn-[Dap]SS[ΔAla(Z-3-ureido)][X2]; lactam 1-C; configuration not given here)
NC(=O)CCC1NC(=O)C(Cc2ccccc2)NC(=O)C(Cc2ccc(O)cc2)NC(=O)CCSSCC(C(=O)N2CCCC2C(=O)NC(CCCN=C(N)N)C(=O)NCC(N)=O)NC(=O)C(CC(N)=O)NC1=O (stereo not drawn)
CCC(Oc1ccccc1)C(=O)NC1C(=O)N2C1SC(C)(C)C2C(=O)O (stereo not drawn)
CC1(C)C(/C=C/C=C/C=C/C=C2\N(CCCCS(=O)(=O)O)c3ccc4ccccc4c3C2(C)C)=[N+](CCCCS(=O)(=O)[O-])c2ccc3ccccc3c21
CC(=O)OCC1=C(C(=O)O)N2C(=O)C(NC(=O)Cc3ccccc3)C2SC1 (stereo not drawn)
CC(C)CC(NC(=O)C(COC(C)(C)C)NC(=O)C(Cc1ccc(O)cc1)NC(=O)C(CO)NC(=O)C(Cc1c[nH]c2ccccc12)NC(=O)C(Cc1cnc[nH]1)NC(=O)C1CCC(=O)N1)C(=O)NC(CCCN=C(N)N)C(=O)N1CCCC1C(=O)NNC(N)=O (stereo not drawn)
CC(C)C[C@H](NC(=O)[C@@H](Cc1c[nH]c2ccccc12)NC(=O)[C@@H](Cc1ccc(O)cc1)NC(=O)[C@@H](CO)NC(=O)[C@@H](Cc1c[nH]c2ccccc12)NC(=O)C(Cc1cnc[nH]1)NC(=O)C1CCC(=O)N1)C(=O)N[C@@H](CCCN=C(N)N)C(=O)N1CCC[C@@H]1C(=O)NCC(N)=O (stereo partly drawn)
CNCC(=O)NC(CCCN=C(N)N)C(=O)NC(C(=O)NC(Cc1ccc(O)cc1)C(=O)NC(C(=O)NC(Cc1cnc[nH]1)C(=O)N1CCCC1C(=O)NC(C)C(=O)O)C(C)C)C(C)C (stereo not drawn)
CC(=O)OCC(=O)[C@@]1(O)CCC2C3CCC4=CC(=O)CC[C@]4(C)C3=CC[C@@]21C (stereo partly drawn)
NCCCC(N)CC(=O)NCC1NC(=O)C(CO)NC(=O)C(N)CNC(=O)C(C2CCN=C(N)N2)NC(=O)/C(=C/NC(N)=O)NC1=O (stereo not drawn) (H-[Dap]S[Dap](ξβ3hOrn)[ΔAla(Z-3-ureido)][X1]; lactam 1-C; configuration not given here)

Potency, active:
O=C(OCC1OC(OC(=O)c2cc(O)c(O)c(OC(=O)c3cc(O)c(O)c(O)c3)c2)[C@@H](OC(=O)c2cc(O)c(O)c(OC(=O)c3cc(O)c(O)c(O)c3)c2)C(OC(=O)c2cc(O)c(O)c(OC(=O)c3cc(O)c(O)c(O)c3)c2)C1OC(=O)c1cc(O)c(O)c(OC(=O)c2cc(O)c(O)c(O)c2)c1)c1cc(O)c(O)c(OC(=O)c2cc(O)c(O)c(O)c2)c1 (stereo partly drawn) 2240 nM
CC(C)CC1NC(=O)C(CCCN)NC(=O)C(C(C)C)NC(=O)C2CCCN2C(=O)C(Cc2ccccc2)NC(=O)C(CC(C)C)NC(=O)C(CCCN)NC(=O)C(C(C)C)NC(=O)C2CCCN2C(=O)C(Cc2ccccc2)NC1=O (stereo not drawn) (cyclo(FPV[Orn]LFPV[Orn]L); configuration not given here) 2.8 nM
